Assay outcomes from PubChem.
This is a sample that favours compounds with a hit; in the whole collection about 10% have one here.
HP1b binding inh: HTS for Inhibitors of HP1-beta Chromodomain Interactions with Methylated Histone Tails | Chromobox protein homolog 1 (Homo sapiens), P83916 | 390,000 tested, 0.56% active | Potency, µM (series often up to 114 µM), for the others: at the highest dose activity change, negative = inhibition, usual class: inhibitors | AlphaScreen HP1-beta / biotin-H3K9me3 peptide binding; note: potency is the fitted concentration of half-maximal effect; nearly all actives have a fitted effect of over 70% in size
Target sequence (P83916 whole entry, looked up): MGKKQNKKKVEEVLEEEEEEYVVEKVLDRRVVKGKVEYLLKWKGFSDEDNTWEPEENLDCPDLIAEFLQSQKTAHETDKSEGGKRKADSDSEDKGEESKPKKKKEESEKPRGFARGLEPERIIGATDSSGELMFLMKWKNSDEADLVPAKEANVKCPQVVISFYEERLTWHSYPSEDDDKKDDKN
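Compound inhibition of the preformed complex between 50 nM HP1-beta and 50 nM biotinylated H3K9me3 peptide was read by AlphaScreen. Buffer was PBS pH 7.4 with 0.01% Tween-20. Incubations ran 30 min at room temperature, with 10 ug/mL donor/acceptor beads.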
JMJD2A Tudor inh: qHTS Assay for Inhibitors of JMJD2A-Tudor Domain | AlphaScreen JMJD2A-Tudor / H3K4me3 peptide binding | Potency, µM (series often up to 114 µM), for inactives: at the top dose activity change, negative = inhibition, most hits filed as inhibitors | 390,000 tested, 4.4% active | AID 504339, 2011; note: potency is the fitted concentration of half-maximal effect; % is set by controls: 0 for no effect and ±100 for the full control effect; nearly all actives have a fitted effect of over 50% in size
G9a inh: qHTS Assay for Inhibitors of Histone Lysine Methyltransferase G9a. G9a H3K9 monomethylation, AlphaScreen, 2 h. 350,000 tested, 8.8% active. Histone-lysine N-methyltransferase EHMT2 (Homo sapiens), Q96KQ7. Potency, µM (highest dose often 102 µM), for inactives: at the highest dose activity, negative = inhibition, most hits filed as inhibitors; note: potency is the fitted concentration of half-maximal effect; % is set by controls: 0 for no effect and ±100 for the full control effect; nearly all actives have a fitted effect of over 75% in size
Target sequence (Q96KQ7 913-1193 limits assumed): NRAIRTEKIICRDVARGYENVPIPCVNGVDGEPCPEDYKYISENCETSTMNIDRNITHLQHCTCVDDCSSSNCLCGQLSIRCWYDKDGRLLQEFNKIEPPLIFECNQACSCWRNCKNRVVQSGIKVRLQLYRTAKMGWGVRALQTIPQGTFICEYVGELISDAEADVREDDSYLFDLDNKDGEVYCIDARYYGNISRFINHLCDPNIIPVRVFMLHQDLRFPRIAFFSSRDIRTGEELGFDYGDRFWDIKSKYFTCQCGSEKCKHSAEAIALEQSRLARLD
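Methyltransferase reactions run at room temperature for 2 h (20 nM enzyme, 500 nM biotin-H3K9 peptide, 20 uM SAM) after a 15 min compound preincubation; product detected by AlphaScreen beads and anti-H3K9me1 antibody.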
Six1-Eya2 inh: qHTS Assay for Inhibitors of the Six1/Eya2 Interaction; AID 651725, 2012; Homeobox protein SIX1 (Homo sapiens) + Protein phosphatase EYA2 (Homo sapiens), …; activity change, % (test concentration not listed); AlphaScreen GST-Six1/His-Eya2 binding, biochemical; active compounds read low; 360,000 tested, 0.56% active; in the data active = activity change below about -65%; inconclusive = mostly about -30% to -63%; note: % is set by controls: 0 for no effect and ±100 for the full control effect
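Homogeneous AlphaScreen proximity assay pairing GST-Six1 with His-tagged Eya2 (added as 5X mix: 250 nM and 500 nM) in 50 mM Tris pH 8.0, 300 mM NaCl, 1 mM TCEP. Glutathione donor and nickel acceptor beads; 1 h, 37 °C, dark.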
BAZ2B block: qHTS Assay for Inhibitors of BAZ2B; Potency, µM (titrated, usually from 114 µM), without a hit: at the highest dose activity change, negative = inhibition, most hits filed as inhibitors; 360,000 tested, 4.4% active; AID 504333, 2011; Bromodomain adjacent to zinc finger domain protein 2B (Homo sapiens), Q9UIF8; AlphaScreen BAZ2B-H3K14Ac peptide displacement; note: potency is the fitted concentration of half-maximal effect; % is set by controls: 0 for no effect and ±100 for the full control effect; nearly all actives have a fitted effect of over 60% in size
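Compounds, titrated to a top concentration of 110 uM, were incubated 30 min at room temperature with preformed BAZ2B/acetyl-K14 H3 peptide complex (50 nM each). Proximity signal was measured by AlphaScreen after 20 min with beads.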
CtBP-E1A blk: qHTS Assay for Inhibitors of the CtBP/E1A Interaction; 340,000 tested, 0.49% active; AID 651724, 2012; activity change, % (concentration not given with the values); CtBP / adenovirus E1A interaction (AlphaScreen); AlphaScreen GST-E1A/His-CtBP binding, 1536-well; active compounds read low; in the data active = activity change below about -65%; inconclusive = mostly about -30% to -63%; note: % is set by controls: 0 for no effect and ±100 for the full control effect
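In 5 uL wells, 23 nL compound meets equimolar GST-E1A and His-CtBP (5X stock 125 nM each) for 2 h, 37 °C. Beads (5X, 50 ug/mL) then 1 h, 37 °C, dark.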
The depositor's hits bear a star; [ ] = dose if it differs, or a comment. Unless noted, calls come from the whole dose curve; as a rule, active = well fitted inhibition curve with a large enough effect; inconclusive = small, poorly fitted or top-dose-only effect; inactive = no such curve, though single readings can be large or run the other way.

How did CC1CCN(S(=O)(=O)c2ccc(NC(=O)C3CSC4(C)CCC(=O)N34)cc2)CC1 (centres undefined) do in these assays?
HP1b binding inh: 8%; JMJD2A Tudor inh: 79µM*; G9a inh: inconclusive; Six1-Eya2 inh: -8; BAZ2B block: inconclusive; CtBP-E1A blk: 0

Results for Clc1ccc2nc(-c3ccccn3)c(Nc3ccc4c(c3)OCO4)n2c1 ?
HP1b binding inh: inconclusive; JMJD2A Tudor inh: 2.2µM*; G9a inh: 18%; Six1-Eya2 inh: -20; BAZ2B block: 2.8µM*; CtBP-E1A blk: 5

Results for N#CC(c1nc2ccccc2nc1N1CCCC1)S(=O)(=O)c1cccs1 (centres undefined) ?
HP1b binding inh: -4%; JMJD2A Tudor inh: inconclusive; G9a inh: 13µM*; Six1-Eya2 inh: -12; BAZ2B block: -30%; CtBP-E1A blk: -11

What do the screens show for `CCCCc1cc(=O)oc2cc(C)c(CN3CCCC3)c(O)c12`?
HP1b binding inh: -11%; JMJD2A Tudor inh: 50µM*; G9a inh: -49%[12.7 µM]; Six1-Eya2 inh: -17; BAZ2B block: 45µM*; CtBP-E1A blk: -2

How did Cc1ccc(C(=O)Nc2cc(Cl)ccc2-n2cncn2)o1 do in these assays?
HP1b binding inh: 30%; JMJD2A Tudor inh: -13%; G9a inh: 8.9µM*; Six1-Eya2 inh: -2; BAZ2B block: 0%; CtBP-E1A blk: 3

What do the screens show for `Cc1ccc(NC(=O)c2ccc3c(=O)n4nc(Nc5ccccc5C)sc4nc3c2)cc1C`?
HP1b binding inh: 36%; JMJD2A Tudor inh: -4%; G9a inh: inconclusive; BAZ2B block: -29%

Results for C/C=C/c1ccc(OCC(=O)O)c(OC)c1 ?
HP1b binding inh: -5%; JMJD2A Tudor inh: -15%; G9a inh: 3%; Six1-Eya2 inh: 10; BAZ2B block: -16%; CtBP-E1A blk: 0

How did COc1cc(/C=N/NC(=O)CCn2cnc(-c3ccccc3)c2-c2ccccc2)ccc1O do in these assays?
HP1b binding inh: inconclusive; JMJD2A Tudor inh: 56µM*; G9a inh: 45µM*; Six1-Eya2 inh: inconclusive; BAZ2B block: 45µM*; CtBP-E1A blk: inconclusive

Results for O=C(CCCN1C(=O)/C(=C/c2cccs2)SC1=S)NNC(=O)c1ccccc1O ?
HP1b binding inh: 23%; JMJD2A Tudor inh: -18%; G9a inh: 19%[59 µM]; Six1-Eya2 inh: 2; BAZ2B block: 56µM*; CtBP-E1A blk: -10

How did COc1cccc(NC(=O)c2nc(S(C)(=O)=O)ncc2Cl)c1 do in these assays?
HP1b binding inh: 83%; JMJD2A Tudor inh: -5%; G9a inh: 35µM*; Six1-Eya2 inh: 24; BAZ2B block: -17%; CtBP-E1A blk: -90*

How did Cc1c(C)n(Cc2ccccc2)c2ccc(C(=O)N3CCN(c4ccc(F)cc4)CC3)cc12 do in these assays?
HP1b binding inh: -9%; JMJD2A Tudor inh: inconclusive; G9a inh: inconclusive; BAZ2B block: -38%

What do the screens show for `CCc1c(C)sc2c1CCN(Cc1ccc(F)cc1)C2c1ccccc1` (centres undefined)?
HP1b binding inh: 2%; JMJD2A Tudor inh: inconclusive; G9a inh: inconclusive; BAZ2B block: -33%

What do the screens show for `COc1ccc(S(=O)(=O)NNC(=O)C(=O)NNc2ccccn2)cc1`?
HP1b binding inh: 55%; JMJD2A Tudor inh: -24%; G9a inh: 28%; Six1-Eya2 inh: -91*; BAZ2B block: inconclusive; CtBP-E1A blk: inconclusive

How did CCNC(=O)c1sc(=S)n(-c2ccc(C)cc2)c1N do in these assays?
HP1b binding inh: inconclusive; JMJD2A Tudor inh: -19%; G9a inh: 32µM*; Six1-Eya2 inh: -1; BAZ2B block: -30%; CtBP-E1A blk: -6

Results for CNC(CC(=O)c1ccc([N+](=O)[O-])cc1)C(Cl)(Cl)Cl (centres undefined) ?
HP1b binding inh: 16µM*; JMJD2A Tudor inh: inconclusive; G9a inh: 4µM*; Six1-Eya2 inh: -14; BAZ2B block: inconclusive; CtBP-E1A blk: 9

Results for CCCN(Cc1cccs1)C(=O)Nc1cc(Cl)c(OC)cc1OC ?
HP1b binding inh: 68%; JMJD2A Tudor inh: 18%; G9a inh: 8%[59 µM]; BAZ2B block: 8%

Results for COc1ccc(N2CCN(CCCNC(=O)C3(S(=O)(=O)c4ccc(Cl)cc4)CC3)CC2)cc1 ?
HP1b binding inh: inconclusive; JMJD2A Tudor inh: 50µM*; G9a inh: inconclusive; Six1-Eya2 inh: -21; BAZ2B block: inconclusive; CtBP-E1A blk: -6

Results for CCN1CCN(c2ccc(S(=O)(=O)N3CCCCC3)cc2NC(=O)c2cccc(F)c2)CC1 ?
HP1b binding inh: -12%; JMJD2A Tudor inh: -22%; G9a inh: inconclusive; Six1-Eya2 inh: 3; BAZ2B block: -32%; CtBP-E1A blk: -7

Results for O=C(NC1=C(Nc2ccc(F)cc2)C(=O)c2ccccc2C1=O)c1ccc(Cl)cc1 ?
HP1b binding inh: inconclusive; JMJD2A Tudor inh: -13%; G9a inh: 5µM*; Six1-Eya2 inh: inconclusive; BAZ2B block: -37%; CtBP-E1A blk: -22

What do the screens show for `CCCc1cc(=O)[nH]c(SCc2nc(-c3ccccc3)no2)n1`?
HP1b binding inh: 21%[57 µM]; JMJD2A Tudor inh: -6%; G9a inh: -16%[59 µM]; BAZ2B block: -3%

Results for Cc1ccccc1NC(=S)NCCc1c[nH]c2ccccc12 ?
HP1b binding inh: -2%[57 µM]; JMJD2A Tudor inh: -25%; G9a inh: 3%[59 µM]; Six1-Eya2 inh: -17; BAZ2B block: inconclusive; CtBP-E1A blk: -11

Results for N#Cc1c(N)sc(=S)c2c1CCCC2 ?
HP1b binding inh: inconclusive; JMJD2A Tudor inh: inconclusive; G9a inh: 7.1µM*; Six1-Eya2 inh: inconclusive; BAZ2B block: 40µM*; CtBP-E1A blk: inconclusive

Results for CCCn1c(=O)c2sccc2n2c(CCCC(=O)Nc3ccc(C)c(F)c3)nnc12 ?
HP1b binding inh: 34%; JMJD2A Tudor inh: -16%; G9a inh: -7%[59 µM]; BAZ2B block: -8%

What do the screens show for `CCOC(=O)c1c(NC(=O)CN2CCN(C(=O)C3CCCO3)CC2)sc(C)c1C` (centres undefined)?
HP1b binding inh: 17%; JMJD2A Tudor inh: -21%; G9a inh: inconclusive; Six1-Eya2 inh: 23; BAZ2B block: inconclusive; CtBP-E1A blk: 0

Results for COc1ccc(C)cc1Nc1n[n+](-c2ccccc2)c(-c2ccc(NC(C)=O)cc2)s1 ?
HP1b binding inh: 42%; JMJD2A Tudor inh: -30%; G9a inh: 32µM*; Six1-Eya2 inh: 2; BAZ2B block: inconclusive; CtBP-E1A blk: 0
